# Compound activity from PubChem.
# HIF act = HIF pathway transcriptional activation | actives 0.32% (n = 300,000) | U2OS HRE-luciferase reporter, luminescence; normalized: DMSO 0%, desferrioxamine 100% | activation, % at 7.5 µM (by protocol);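 active means mean activation of at least 10% of the iron chelator positive control signal, with at least half of replicates also reaching 10%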
# PfM18AAP inh = PfM18AAP enzyme inhibition; recombinant PfM18AAP, H-Glu-NHMec fluorogenic cleavage; inhibition, % at 7.35 µM; actives 1.2% (n = 290,000); AID 1822;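 active means inhibition above the campaign mean inhibition over all tested compounds plus 3 SD, cut at about 28% in these data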
# ALR H2O2 inh = blocks human ALR sulfhydryl oxidase activity; AID 485317; inhibition, % (concentration not given with the values); actives 3.8% (n = 290,000); purified ALR, DTT oxidation, H2O2 HRP-luminol luminescence;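 active means mean replicate inhibition above about 79%, with every replicate also reaching it, limit read from the data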
# Target sequence (P55789 whole entry, looked up): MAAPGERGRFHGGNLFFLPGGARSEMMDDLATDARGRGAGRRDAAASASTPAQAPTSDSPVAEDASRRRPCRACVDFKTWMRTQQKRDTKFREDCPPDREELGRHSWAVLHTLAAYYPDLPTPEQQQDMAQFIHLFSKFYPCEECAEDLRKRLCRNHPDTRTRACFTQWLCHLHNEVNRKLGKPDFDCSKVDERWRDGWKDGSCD
# SUMO Mot1 rescue = inhibitors of SUMOylation pathway: yeast Mot1-301 growth rescue. S. cerevisiae Mot1-301 growth rescue, ATP luminescence, 38.5C; percent above DMSO median, 100 means doubled. growth rescue, % at 18.8 µM. actives 1% (n = 320,000). AID 2716;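 active means every valid replicate shows activation above 250% relative to neutral control wells; inactive means the rest, any valid replicate at or below 250%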
# Hits are given with their value; 0 = inactive; ? = inconclusive; - = not tested or not shown; + = active, no number. Most compounds without a hit are left out; they make up all but 5.3% or so of the library.
SMILES,HIF act,PfM18AAP inh,ALR H2O2 inh,SUMO Mot1 rescue
Nc1ccc(C(=O)N/N=C/c2ccc(N3CCOCC3)s2)cc1,-,-,-,0
CCOC(=S)SCc1cn2ccc(C)cc2n1,0,0,98.7,0
N#CC1(c2ccccc2)CCC(=O)N1c1ccccc1 (configuration not stated),0,0,0,0
CCOC(=O)N1CCC(Nc2c(NCCCN(CC)c3cccc(C)c3)c(=O)c2=O)CC1,0,0,99,0
CC1=NOC(=O)/C1=C\c1ccc(-c2ccc(Br)cc2C(=O)O)o1,0,0,89,0
CC1=NNC(=O)C1CC(=O)N/N=C/C=C/c1ccccc1 (configuration not stated),0,0,0,0
CC1CCCCN1S(=O)(=O)c1ccc(C(=O)Nc2nnc(-c3ccncc3)o2)cc1 (configuration not stated),0,0,81,0
Cc1c(Cl)cccc1NC(=S)NC1CCCC1,0,0,0,0
O=C(CCn1c(=S)[nH]c2ccccc2c1=O)N1CCOCC1,0,0,85,0
Cc1ccc2occ(C3N[C@H](C(=O)O)CS3)c(=O)c2c1 (some centres not stated),0,0,99,-
CC12CN3CC(C)(CN(C1)C3c1ccccc1)C2O (configuration not stated),0,0,0,0
Cc1cc(C)c(C)c(S(=O)(=O)N2CCN(C(=O)C3CSC4(C)CCC(=O)N34)CC2)c1C (configuration not stated),0,-,0,0
c1ccc(SCCN2CCN(c3ccccc3)CC2)cc1,0,0,98,0
CCOC(=O)C1=C(C)NC(C)=C(C(=O)OCC)C1c1ccccc1/C=C/C(=O)OC(C)(C)C,0,-,0,0
C=CCn1c(N)c(C(=O)Nc2ccccc2OC)sc1=S,0,0,98,0
COc1cc2ccccc2cc1C(=O)Nc1ccc(C)cc1,11,0,0,0
CN(C)C(=O)c1cc(C(=O)c2ccc(F)cc2F)c[nH]1,0,0,0,0
S=C(NCCc1ccccc1)Nc1ccc(Nc2ccccc2)cc1,0,0,97.9,0
Cc1cc(C)cc(-n2cccc2/C=C2/C(=N)N3C(=NC2=O)SN=C3S(C)(=O)=O)c1,0,0,88.0,0
O=[N+]([O-])c1cc(C(F)(F)F)ccc1NC1CCN(Cc2ccccc2)C1 (configuration not stated),0,0,0,262
O=c1c2cn(Cc3ccccc3)c3ccccc3c-2nn1Cc1ccc(F)cc1Cl,0,0,-,-
O=C(Nc1nc(=O)n(C(=O)c2cccc(C(F)(F)F)c2)s1)c1ccccc1,0,0,97,0
CC(=O)Nc1ccc(N2C(=O)CC(Sc3nc4ccccc4s3)C2=O)cc1 (configuration not stated),0,0,?,0
Cc1noc2ncnc(Sc3ccc(Cl)cc3)c12,0,0,79.6,323.5
CC(=O)c1ccccc1OC(=O)COc1ccc(Cl)cc1C,0,0,96,0
SMILES,HIF act,PfM18AAP inh,ALR H2O2 inh,SUMO Mot1 rescue
O=C(NNC(=S)Nc1ccccc1Cl)c1ccccc1Cl,0,0,89.5,0
CC(=O)Nc1ccc(S(=O)(=O)Nc2nccs2)cc1,0,0,0,0
O=C1OC(/C(=C\Nc2cc(Cl)ccc2O)[N+](=O)[O-])c2ccccc21 (configuration not stated),0,41,0,0
COc1cc(/C=N/n2nnnc2N)ccc1OCc1c(C)no[n+]1[O-],0,0,0,0
Cc1ccc(C2Nc3ccccc3NC3=C2C(=O)OC(C)C3)cc1 (configuration not stated),0,0,99.2,0
CN(C)S(=O)(=O)N1CCN(c2cccc(Cl)c2)CC1,0,0,0,0
COc1cnc(-c2ccccn2)nc1Oc1ccc(Cl)c2ccccc12,0,0,0,-
CCCCN1C(=O)/C(=c2\sc3nc(=O)c(-c4ccccc4)nn3c2=O)c2ccccc21,0,0,97,0
CC1CCc2c(nc3ncnn3c2N2CCN(c3ccccc3)CC2)C1 (configuration not stated),0,0,98.7,0
Cc1ccc2[nH]cc(CCNC(=O)c3cccnc3)c2c1,0,0,96,0
COc1ccc(C2=[N+]([O-])C(C)(C)N(O)C2C)cc1 (configuration not stated),0,0,0,0
Cc1nc(Nc2ccc(O)cc2)c2c3c(sc2n1)CCCC3,0,0,98,0
COc1ccc(CCNC(=O)CCSCc2ccccc2F)cc1OC,0,0,0,263
N#Cc1c(NC(=O)C(=O)NCCCN2CCOCC2)sc2c1CCCC2,0,0,96.3,0
CCOc1ccc2ccccc2c1/C=N/NC(=O)c1ccc(C)nc1,0,0,0,0
CCN1CN(CCc2ccccc2)CNC1=S,269.8,0,0,0
CCOC(=O)c1ccc2c(c1)nc(SCC(=O)c1ccco1)n2CC,0,0,0,0
COc1ccc(NC(=O)CSc2nnc(-c3ccncc3)n2CC2CCCO2)c(OC)c1 (configuration not stated),0,0,0,0
COc1ccc(CN(C)c2ccc(S(=O)(=O)N3CCN(C)CC3)cc2[N+](=O)[O-])cc1OC,-,-,0,0
C1CCC2(CC1)C1=C(CCCC1)Nc1nnnn12,126,0,0,0
O=C(Cn1cncn1)NCc1ccc(Cl)cc1,0,0,0,0
O=C(C1=C(O)C(=O)N(Cc2ccco2)C1c1ccccc1)c1cccs1 (configuration not stated),0,0,0,0
O=C(CS(=O)c1ccc(F)cc1)Nc1ccccc1Cl (configuration not stated),0,0,0,+
COc1c(C)cc(C(=O)C2CCCN(Cc3c(C)n(C)n(-c4ccccc4)c3=O)C2)cc1C (configuration not stated),0,0,0,0
CCN(CC)C(=O)Cn1cc(SCC(=O)NC)c2ccccc21,0,0,0,0
SMILES,HIF act,PfM18AAP inh,ALR H2O2 inh,SUMO Mot1 rescue
COc1ccc(C2=C(C)C(N3CCN(C(=O)c4ccco4)CC3)=NS2(=O)=O)cc1,0,0,0,0
O=C(OCC#CCSc1nnc(-c2ccc([N+](=O)[O-])cc2)o1)c1cccs1,0,0,0,0
CC12CCC(c3n[nH]c(=S)nc31)C2(C)C (configuration not stated),0,0,0,0
CC(C)CN(CC(C)C)c1nnc(N)s1,0,0,99,0
CC(C)n1c(SCC(=O)NCc2ccco2)nnc1C1CC1,0,28,0,0
COc1cc(C(=O)C(=O)c2ccc(O)c(OC)c2)ccc1O,0,0,99.5,0
CC(C)(C)NC(=O)CN(Cc1ccc2c(c1)OCO2)C(=O)CNS(=O)(=O)c1ccc(F)cc1,19,0,0,0
C/C(=N\O)C1(C)N(O)C(C)(C)C(c2ccc(F)cc2)=[N+]1[O-] (configuration not stated),0,0,0,0
CCOC(=O)c1sc(-c2ccccc2)cc1NC(=O)Nc1ccc([N+](=O)[O-])cc1,0,0,99,0
COc1ccc(C(=O)Nc2ccc(S(=O)(=O)N(C)c3ccccc3)cc2)cc1,0,-,0,0
O=C1CNC(=S)N1c1nc2ccccc2s1,0,0,95,0
Cc1csc(CNc2ncnc3ccc(-c4cccnc4)cc23)c1,-,-,0,0
Cc1ccccc1NC(=O)CCC(=O)N/N=C/c1cccnc1,0,0,0,0
